Among the data in PubChem BioAssay (NCI) are growth values, retold here.

Molecules are shown by their SMILES. Compounds without any hit were thinned out: in the full panel of roughly 83,000, 20% have a hit.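 A percent growth of 40 corresponds to 60% growth inhibition; 0 means no net growth; -100 means all cells died. Active threshold: below 10.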 A number with no mark means an inactive call. The source made the active and inactive calls.

Among the test systems are HCT-15 colon; HT29 colon; SNB-75 CNS; SNB-19 CNS; U251 CNS; PC-3 prostate; SK-MEL-5 melanoma; UACC-62 melanoma; LOX IMVI melanoma; SK-MEL-28 melanoma; SK-MEL-2 melanoma; SN12C renal; UO-31 renal; TK-10 renal; ACHN renal; CAKI-1 renal; A498 renal; CCRF-CEM leukemia; MOLT-4 leukemia; EKVX NSCLC.
What all share (assay): NCI-60 one-dose screen, 48 h (100 = growth as untreated, 0 = no growth, -100 = all killed)
What all share (details): 10 µM unless noted

Regarding `COc1cc(C[C@H]2COc3cc(O)cc(O)c3C2=O)ccc1O`, the growth was 19.9% in the test with HCT-15 colon; 83.8% with HT29 colon; 14.1% in the test with SNB-75 CNS; 31.5% in the test on SNB-19 CNS; 22.3% with U251 CNS; 29.7% in the test on PC-3 prostate. Moreover, the growth in the test with SK-MEL-5 melanoma is 22.4%; with UACC-62 melanoma, 30.9%; with LOX IMVI melanoma, 38.6%; in the test on SK-MEL-28 melanoma, 58.4%; with SK-MEL-2 melanoma, 13.2%; with SN12C renal, 40.9%. The growth was 48.8% in the test with UO-31 renal; 58.7% in the test with TK-10 renal; 41.7% with ACHN renal; 35.8% in the test on CAKI-1 renal; 90.4% in the test on A498 renal; 11.4% with CCRF-CEM leukemia. Moreover, in the test with MOLT-4 leukemia, the growth was 29.3%.

`CC(C)(C)CC(C)(C)Nc1c(-c2c(O)c3ccccc3oc2=O)nc2sc3ccccc3n12`: the growth in the test on HCT-15 colon is 20%; in the test on HT29 colon, 34.8%; with SNB-75 CNS, 49.7%; with SNB-19 CNS, 26.1%; with U251 CNS it was 25.5%; in the test on PC-3 prostate it was 34.9%. Moreover, the growth with SK-MEL-5 melanoma is 42%; in the test with UACC-62 melanoma it was 30.4%; with LOX IMVI melanoma, 36.4%; in the test with SK-MEL-28 melanoma, 58.2%; in the test with SK-MEL-2 melanoma, 66.2%; in the test with EKVX NSCLC, 26.6%. Also, the growth with UO-31 renal was 16%; in the test with TK-10 renal it was 32.3%; in the test on ACHN renal, 33.7%; in the test with CAKI-1 renal, 23.5%; with A498 renal, 69.6%; in the test with CCRF-CEM leukemia, 23.4%. Besides, the growth with MOLT-4 leukemia was 28.5%.

As to `COc1ccc(C2CC(c3ccccc3)=NN2C(=O)c2cc(OC)c(OC)c(OC)c2)cc1O` (configuration not stated), the growth is 16.2% in the test with HCT-15 colon; 36% in the test on HT29 colon; 34.7% with SNB-75 CNS; 47.3% in the test on SNB-19 CNS; 20.6% in the test with U251 CNS; 22.5% in the test on PC-3 prostate. Besides, the growth was 22.4% in the test with SK-MEL-5 melanoma; 25.9% in the test on UACC-62 melanoma; 42.9% in the test on LOX IMVI melanoma; 64.9% in the test with SK-MEL-28 melanoma; 76.5% in the test with SK-MEL-2 melanoma; 37.5% in the test on SN12C renal. Further, the growth is 30.3% with UO-31 renal; 63.2% with TK-10 renal; 37.5% with ACHN renal; 52.9% in the test with CAKI-1 renal; 17.3% with A498 renal; 17.9% in the test on CCRF-CEM leukemia. The growth in the test with MOLT-4 leukemia was 18.9%.

Take `CN1CCOCCN(C)Cc2ccc3ccc(cc3c2)CN(C)CCOCCN(C)Cc2ccc3ccc(cc3c2)C1`: the growth is 73.2% in the test with HCT-15 colon; 7.33% (active) in the test on HT29 colon; 78.3% with SNB-75 CNS; 86.5% with SNB-19 CNS; 80.7% in the test with U251 CNS; 55.5% in the test on PC-3 prostate. Besides, the growth is 99.4% with SK-MEL-5 melanoma; 104% in the test on UACC-62 melanoma; 93.8% in the test on LOX IMVI melanoma; 105% in the test on SK-MEL-28 melanoma; 114% with SK-MEL-2 melanoma; 92.6% with SN12C renal. Also, the growth was 80.8% in the test with UO-31 renal; 97.4% in the test with TK-10 renal; 98.5% in the test with ACHN renal; 77.7% in the test on CAKI-1 renal; 79.1% in the test on A498 renal; 56.3% in the test with CCRF-CEM leukemia. Moreover, the growth in the test on MOLT-4 leukemia was 74%.

Regarding `Cc1cccc(N=Nc2cccc(C)c2)c1`, the growth in the test on HCT-15 colon is 96.3%; in the test on HT29 colon, 102%; in the test with SNB-75 CNS, 132%; with SNB-19 CNS it was 92.4%; in the test with U251 CNS, 106%; with PC-3 prostate, 104%. Further, the growth in the test with SK-MEL-5 melanoma was 105%; with UACC-62 melanoma, 92.8%; in the test on LOX IMVI melanoma, 105%; in the test on SK-MEL-28 melanoma, 107%; in the test on SK-MEL-2 melanoma, 110%; with EKVX NSCLC, 96.2%. Further, the growth in the test with UO-31 renal was 86.8%; with ACHN renal it was 99.8%; in the test with CAKI-1 renal it was 96.2%; in the test with A498 renal it was 93.8%; with CCRF-CEM leukemia, 108%; in the test on MOLT-4 leukemia, 111%.

In the case of `O=c1cc(C(F)(F)F)c2cc(-c3cc4ccccc4c(=O)o3)c(O)cc2o1`, the growth was 90.3% with HCT-15 colon; 106% in the test with HT29 colon; 76.1% with SNB-75 CNS; 67.7% in the test with SNB-19 CNS; 65.7% in the test with U251 CNS; 68.5% with PC-3 prostate. Further, the growth in the test with SK-MEL-5 melanoma is 24.9%; with UACC-62 melanoma, 21.9%; in the test on LOX IMVI melanoma, 72.8%; in the test with SK-MEL-28 melanoma, 69.6%; in the test with SK-MEL-2 melanoma it was 46.1%; in the test on EKVX NSCLC, 89.5%. In addition, the growth was 58.5% in the test with UO-31 renal; 103% in the test on TK-10 renal; 74.1% with ACHN renal; 76.5% in the test on CAKI-1 renal; 72% with A498 renal; 53.9% in the test with CCRF-CEM leukemia. For the same molecule, in the test with MOLT-4 leukemia, the growth was 58.5%.

Consider `CCNC(=O)N1CCc2c(Br)c3c(c(OC)c2C1Cc1ccc(OC)cc1)OCO3` (configuration not stated), for which the growth is 24.6% in the test with HCT-15 colon; 14.4% with HT29 colon; -7.7% (active) in the test on SNB-75 CNS; 49.7% with SNB-19 CNS; 32.3% in the test on U251 CNS; 27.9% in the test with PC-3 prostate. For the same molecule, the growth is 28.9% in the test with SK-MEL-5 melanoma; 20.7% in the test with UACC-62 melanoma; 32.6% in the test with LOX IMVI melanoma; 55.9% in the test on SK-MEL-28 melanoma; 15.4% with SK-MEL-2 melanoma; 49.9% in the test with SN12C renal. Moreover, the growth with UO-31 renal is 40.2%; with TK-10 renal it was 65.6%; with ACHN renal, 33.6%; in the test with CAKI-1 renal, 18.6%; with A498 renal, -12.4% (active); with CCRF-CEM leukemia, 31.5%. Moreover, in the test on MOLT-4 leukemia, the growth is 23.6%.
